PubChem BioAssay (NCATS)
Records with an inconclusive call do not appear. A call without a number means that no potency is given here. Active and inactive are the calls of the source. Calls come from the whole dose curve; as a rule, active = well fitted inhibition curve with a large enough effect; inconclusive = small, poorly fitted or top-dose-only effect; inactive = flat fitted curve, though single readings scatter.

Legend:
Experiment in all cases: qHTS profiling for inhibitors of Plasmodium falciparum proliferation (AID 504749); note: nearly all actives have a fitted effect of over 60% in size
Conditions in all cases: P. falciparum in erythrocytes, SYBR Green DNA, 72 h; series mostly up to 28.7 µM
DIV17 = tested on: DIV17
In short: (§1)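 Fluorescence of SYBR Green-bound parasite DNA, read at 485/535 nm, served as the growth measure. Infected erythrocytes were cultured with compound 72 h; artemisinin (0.29 uM) and DMSO wells defined the normalization range.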

DIV30 = tested on: DIV30
In short: as §1

Dd2 = tested on: Dd2
In short: as §1

ECU = tested on: ECU
In short: as §1

FAB9 = tested on: FAB9
In short: as §1

GB4 = tested on: GB4
In short: as §1

HB3 = tested on: HB3
In short: as §1

ICS = tested on: ICS
In short: as §1

JCK = tested on: JCK
In short: as §1

N140 = tested on: N140
In short: as §1

PAD = tested on: PAD
In short: as §1

PC15 = tested on: PC15
In short: as §1

PC26 = tested on: PC26
In short: as §1

PC49 = tested on: PC49
In short: as §1

SC27B = tested on: SC27B
In short: as §1

TAB109 = tested on: TAB109
In short: as §1

TAB113 = tested on: TAB113
In short: as §1

TAB165 = tested on: TAB165
In short: as §1

P93_24 = tested on: P93_24
In short: as §1

P94_40 = tested on: P94_40
In short: as §1
Potency is the fitted concentration of half-maximal effect.

| Structure (SMILES) | Potency (DIV17) | Potency (DIV30) | Potency (Dd2) | Potency (ECU) | Potency (FAB9) | Potency (GB4) | Potency (HB3) | Potency (ICS) | Potency (JCK) | Potency (N140) | Potency (PAD) | Potency (PC15) | Potency (PC26) | Potency (PC49) | Potency (SC27B) | Potency (TAB109) | Potency (TAB113) | Potency (TAB165) | Potency (P93_24) | Potency (P94_40) |
| --- | --- | --- | --- | --- | --- | --- | --- | --- | --- | --- | --- | --- | --- | --- | --- | --- | --- | --- | --- | --- |
| NS(=O)(=O)c1ccc(Cl)c(S(N)(=O)=O)c1 | inactive | inactive | inactive | inactive | inactive | inactive | inactive | inactive | inactive | inactive | inactive | inactive | inactive | inactive | inactive | inactive | inactive | inactive |  |  |
| Cc1cc(NS(=O)(=O)c2ccc(N)cc2)nc(C)n1 | inactive | inactive | inactive | inactive | inactive | inactive | inactive | inactive | inactive | inactive | inactive | inactive | inactive | inactive | inactive | inactive | inactive | inactive | inactive | inactive |
| CCN(CC)CCNC(=O)COc1ccc(OC)cc1 | inactive | inactive | inactive | inactive | inactive |  | inactive | inactive | inactive | inactive | inactive | inactive | inactive | inactive | inactive | inactive | inactive | inactive | inactive | inactive |
| Cl/C(=C\n1cncn1)c1ccc(Cl)cc1Cl | inactive | inactive | inactive | inactive | inactive | inactive | inactive |  | inactive | inactive | inactive | inactive | inactive | inactive | inactive | inactive | inactive | inactive | inactive | inactive |
| CN1CCN(c2c(F)cc3c(=O)c(C(=O)O)cn4c3c2SCC4)CC1 | inactive | inactive | 10 µM (active) |  | inactive | inactive | inactive |  | inactive |  |  | inactive | inactive | inactive | inactive |  | inactive |  |  |  |
| CC(=O)NO | inactive | inactive | inactive | inactive | inactive | inactive | inactive | inactive | inactive | inactive | inactive | inactive | inactive | inactive | inactive | inactive | inactive | inactive | inactive | inactive |
| O=C(O)CCC(=O)Nc1ccc(S(=O)(=O)Nc2nccs2)cc1 | inactive | inactive | inactive | inactive | inactive | inactive | inactive | inactive | inactive | inactive | inactive | inactive | inactive | inactive | inactive | inactive | inactive | inactive | inactive | inactive |
| NC(N)=NCc1cccc(I)c1 | inactive | inactive | inactive | inactive | inactive | inactive | inactive |  | inactive | inactive | inactive | inactive | inactive | inactive | inactive | inactive | inactive | inactive | inactive | inactive |
| O=C(c1ccc(F)cc1)C1CCN(CCn2c(=S)[nH]c3ccccc3c2=O)CC1 | 13.5 µM (active) | 12 µM (active) | 11.2 µM (active) | 4.47 µM (active) |  | 12 µM (active) | 11.2 µM (active) | 5.01 µM (active) | 11.2 µM (active) | 5.01 µM (active) | 8.91 µM (active) |  | 8.49 µM (active) | 11.2 µM (active) | 3.16 µM (active) | 4.47 µM (active) | 3.98 µM (active) | 5.01 µM (active) | 3.98 µM (active) | 3.16 µM (active) |
| Cc1cccc(C)c1NC(=O)CN1CCCC1 | inactive | inactive | inactive | inactive | inactive | inactive | inactive | inactive | inactive | inactive | inactive | inactive | inactive | inactive | inactive | inactive |  | inactive | inactive | inactive |
| O=C1C(O)=C(O)C(=O)C(O)=C1O | inactive | inactive | 10 µM (active) | inactive | inactive | inactive | inactive |  | inactive | inactive | inactive | inactive | inactive | inactive | inactive | inactive | inactive | inactive | inactive | inactive |
| C=CCN1CCc2nc(N)sc2CC1 | inactive | inactive | inactive | inactive | inactive | inactive | inactive |  | inactive | inactive | inactive | inactive | inactive | inactive | inactive | inactive | inactive | inactive |  | inactive |
| O=C(O)P(=O)(O)O | inactive | inactive | inactive | inactive | inactive | inactive | inactive | inactive | inactive | inactive | inactive | inactive | inactive | inactive | inactive | inactive | inactive | inactive | inactive | inactive |
| COc1ccc(CCN(C)CCCN2CCc3cc(OC)c(OC)cc3CC2=O)cc1OC | inactive | inactive |  | inactive | inactive | inactive | inactive |  | inactive | inactive | inactive | inactive | inactive | inactive | inactive | inactive | inactive | inactive |  | inactive |
